The results in this text go back to PubChem BioAssay (Tox21).

Records with an inconclusive call do not appear. Values without a mark were called inactive. Calls of active or inactive are those of the source. The call rests on the fitted dose curve.
On the % scale 0 is the no-effect control and ±100 the full control effect.

Acetylcholinesterase (Homo sapiens), sequence (P22303 whole entry, looked up): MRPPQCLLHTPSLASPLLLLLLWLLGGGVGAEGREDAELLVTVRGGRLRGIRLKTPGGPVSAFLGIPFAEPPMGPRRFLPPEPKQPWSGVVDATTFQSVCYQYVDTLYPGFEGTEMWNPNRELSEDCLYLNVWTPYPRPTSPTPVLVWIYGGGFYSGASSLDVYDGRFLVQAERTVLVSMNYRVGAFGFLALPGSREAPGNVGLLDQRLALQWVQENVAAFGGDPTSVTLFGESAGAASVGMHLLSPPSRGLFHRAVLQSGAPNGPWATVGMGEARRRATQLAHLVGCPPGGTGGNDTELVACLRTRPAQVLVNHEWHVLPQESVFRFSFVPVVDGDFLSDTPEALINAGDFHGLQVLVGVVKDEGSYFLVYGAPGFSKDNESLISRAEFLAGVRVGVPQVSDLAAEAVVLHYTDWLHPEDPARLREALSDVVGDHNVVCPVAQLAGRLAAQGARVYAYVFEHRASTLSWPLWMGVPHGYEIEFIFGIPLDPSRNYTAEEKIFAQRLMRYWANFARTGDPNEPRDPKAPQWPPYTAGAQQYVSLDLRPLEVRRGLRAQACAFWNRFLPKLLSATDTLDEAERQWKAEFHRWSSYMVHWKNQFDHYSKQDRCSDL

This assay concerns the target Acetylcholinesterase (Homo sapiens) (UniProt P22303). The experiment in a line: Acetylcholinesterase (AChE) small molecule antagonists: fluorescence cell-based qHTS assay (AID 1347398). Further: nearly all actives have a fitted effect of over 50% in size. Conditions: SH-SY5Y cells; Potency: AChE activity; outcome: AChE activity; series mostly up to 115 µM; activity change, negative = inhibition: at the top concentration. Summed up:
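Read-out is Thiolite Green fluorescence at Ex/Em = 490/520 nm, formed by reaction with thiocholine released when cellular AChE in SH-SY5Y cells hydrolyzes acetylthiocholine. Compounds were preincubated 30 min at 37 C before substrate.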
For the compound `CC(C)(CO)[C@@H](O)C(=O)NCCCO`, the “activity change, negative = inhibition” value is 2.85% [at 53.7 µM].

In the case of `Nc1ccc(S(=O)(=O)Nc2nccs2)cc1`, the Potency result is “inactive”.

In the case of `CC/C=C\CC1=C(C)CCC1=O`, the “activity change, negative = inhibition” value is -25.9%.

Turning to `Cc1cc(C)c(C)c(O)c1`, the “activity change, negative = inhibition” value is 0.194%.

On to `CCCCNC(=O)NS(=O)(=O)c1ccc(N)cc1`, for which the Potency entry is “inactive”.

As to `Cn1c(N)nc2nc[nH]c2c1=O`, the “activity change, negative = inhibition” value was -5.67%.

Regarding `CCCCCCCC`, the “activity change, negative = inhibition” value is 2.43%.

Turning to `CC1(C)S[C@@H]2[C@H](NC(=O)[C@H](N)c3ccccc3)C(=O)N2[C@H]1C(=O)O`, the Potency result is “inactive”.

Regarding `C=CC(=O)OCCOC(=O)CCC(=O)O`, the “activity change, negative = inhibition” value was 2.49%.

With `CCCCCCCCCCC(CO)CCCCCCCC` (stereo not drawn), the Potency result is “inactive”.

Consider `CCCC(=O)OC`, for which the “activity change, negative = inhibition” value is 0.184%.

In the case of `CC[C@]1(O)C[C@H]2CN(CCc3c([nH]c4ccccc34)[C@@](C(=O)OC)(c3cc4c(cc3OC)N(C=O)[C@H]3[C@@](O)(C(=O)OC)[C@H](OC(C)=O)[C@]5(CC)C=CCN6CC[C@]43[C@@H]65)C2)C1`, the “activity change, negative = inhibition” value was 2.14% [at 53.7 µM].

Regarding `CC/C=C\CCOC(=O)CC`, the “activity change, negative = inhibition” value was 1.15%.

On to `CC(C)(O)c1coc(S(=O)(=O)NC(=O)Nc2c3c(cc4c2CCC4)CCC3)c1`, for which the “activity change, negative = inhibition” value is -8.04%.

Consider `O=C(OCc1ccccc1)c1ccccc1O`, for which the Potency entry is “inactive”.

As to `COc1ccc2nc(S(=O)Cc3ncc(C)c(OC)c3C)[nH]c2c1` (stereo not drawn), the “activity change, negative = inhibition” value was -12.3% [at 53.7 µM].

Consider `Oc1c(Cl)cc(Cl)c(Cl)c1Cl`, for which the Potency result is “inactive”.

Regarding `Cc1occc1SSc1ccoc1C`, the “activity change, negative = inhibition” value is 0.74%.

Take `OCCOCC#CCOCCO`: the “activity change, negative = inhibition” value was 0.677%.

For the compound `CCC(C)OC(=O)c1ccc(O)cc1` (stereo not drawn), the Potency entry was “inactive”.

As to `CCCNC(C)(C)COC(=O)c1ccccc1`, the “activity change, negative = inhibition” value is 18.4% [at 53.7 µM].

As to `O=C(O)C(=O)Nc1cccc(-c2nn[nH]n2)c1`, the “activity change, negative = inhibition” value is 2.37% [at 53.7 µM].

Regarding `Cc1cccc(C)c1NC(=O)CC12CCCN1CCC2`, the “activity change, negative = inhibition” value was -1.12% [at 53.7 µM].
